In paper PMC5540273 (PLoS ONE, 2017):

Columns and labels:
Conditions in all cases: concentration: 1 μM, replicates: in singlicate; n = 1
[1] = system: NEK11
[2] = system: NEK1
[3] = system: NEK2
[4] = system: NEK3
[5] = system: NEK4
[6] = system: NEK5
[7] = system: NEK6
[8] = system: NEK7
[9] = system: NEK9
[10] = system: T1, NIK
T1 construct: gene MAP3K14
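Note: KINOMEscan kinase panel screen.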

SMILES	%Inh [1] [%]	%Inh [2] [%]	%Inh [3] [%]	%Inh [4] [%]	%Inh [5] [%]	%Inh [6] [%]	%Inh [7] [%]	%Inh [8] [%]	%Inh [9] [%]	%Inh [10] [%]
O=C(Nc1cccc(-c2nn3ccccc3c2-c2ccnc(Nc3cccc(F)c3)n2)c1)c1c(F)ccc(F)c1Cl [GSK357952]	6	0	20	0	6	0	0	6	19	36
c1ccc(-c2n[nH]cc2Nc2ccnc3ccccc23)nc1 [GW694077]	0	7	99.1	3	0	6	0	0	41	19
Cc1cccc(NC(=O)Nc2ccc(Oc3ncnc4ccn(C)c34)cc2)c1	0	0	0	19	0	0	16	0	1	5
O=C(NC1CCN(c2ccnc(Nc3ccc(F)cc3)n2)C1)c1cc2ccccc2s1 (stereo not drawn) [GSK1379716]	20	0	8	9	0	13	3	0	17	42
Nc1ncc(-c2ccc3nccc(-c4ccncc4)c3c2)cc1S(=O)(=O)N1CCOCC1 [GSK1627798]	0	0	12	0	5	0	0	0	2	0
COCCOCCOc1cc2ncc3c4ccc(C#N)cc4[nH]c3c2cc1OC	0	0	53	33	0	0	0	15	7	65
COc1cc2c(cc1OCCN1CCNCC1)ncc1c3ccc(C#N)cc3[nH]c21	7	0	41	29	100	0	15	0	0	65
Cc1ccc(C)c(NC(=O)NC2CCN(c3ccnc(Nc4ccc(F)cc4)n3)C2)c1 (stereo not drawn) [GSK1379720]	15	0	0	8	27	4	0	0	0	22
CN(C)Cc1ccc(-c2ccc3c(Nc4ccc(Oc5ccccn5)cc4)ccnc3c2)o1 [GW567148]	8	0	0	0	21	0	0	0	0	12
CC(C)c1nc(-c2cccc(NS(=O)(=O)c3c(F)cccc3F)c2F)c(-c2ccnc(Nc3ccc(N4CCOCC4)nc3)n2)s1 [GSK2008607]	98.6	82	99.1	1	51	26	99.1	92.9	93.6	0
O=C(Nc1ccccc1F)NC1CCN(c2ccnc(Nc3ccc(F)cc3)n2)CC1 [GSK1379800]	7	0	0	13	0	33	0	0	0	9
COc1cc(Nc2nccc(-c3c(-c4cccc(NC(=O)c5c(F)cccc5F)c4)nn4ncccc34)n2)cc(OC)c1OC [GSK327238]	0	0	92.7	0	12	58	17	18	41	13
CC(C)(C)c1ccc2nccc(Nc3cccc(O)c3)c2c1 [GW856795]	22	0	11	13	0	0	0	0	0	9
Oc1cc(Nc2ccnc3cc(I)ccc23)ccc1F [GW552771]	0	0	0	1	38	0	0	0	0	0
Cl.Cl.NCC(NCc1ccc(-c2ccnc3[nH]ccc23)s1)c1ccccc1 (stereo not drawn) [GSK1321565]	13	0	0	0	0	10	0	0	6	20
